The source of these data is PubChem BioAssay (Tox21).

Results filed as inconclusive are left out. A number with no mark means an inactive call. Activity calls are given as the source filed them. Unless noted, calls come from the whole dose curve; as a rule, active = well fitted curve in the direction sought with a large enough effect in the repeat runs; inconclusive = weak or mixed curves; inactive = no such curve, though single readings can be large; an effect the other way counts as inactive or inconclusive.

Assay [1] can be described thus: qHTS assay to identify small molecule agonists of the RXR signaling pathway - cell viability counter screen (AID 1159529).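 Note: HEK 293T cells carrying an RXR-alpha UAS beta-lactamase reporter; series mostly up to about 77 µM; nearly all actives have a fitted effect of over 50% in size.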 An outline of the steps:
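Counter screen: CellTiter-Glo luminescence. Cells: RXR-alpha-UAS-bla HEK 293T. Medium: 2% charcoal-stripped FBS. Treatment: 16 h, 37 C. Reagent incubation: 30 min, RT.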
Background: In qHTS, concentration-response curves come from the screen itself.

A short description of assay [2]: qHTS assay to identify small molecule antagonists of the retinoid acid receptor (RAR) signaling pathway - cell viability counter screen (AID 1159551). Note: nearly all actives have a fitted effect of over 35% in size. An outline of the steps:
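Seed C3RL4 cells; next day add compound, then retinol to 1 uM final; incubate 6 h at 37 C; add CellTiter-Glo; read luminescence after 30 min at RT.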

Assay [3] can be described thus: qHTS assay to identify small molecule antagonists of the estrogen related receptor (ERR) signaling pathway from Tox21 library - cell viability counter screen (AID 1224834). Note: nearly all actives have a fitted effect of over 30% in size. An outline of the steps: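 CellTiter-Fluor fluorescence measured; ERR cells; 17.5 h compound incubation at 37 C; 30 min reagent step.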
Assay [4] has as its target Luciferin 4-monooxygenase (Photinus pyralis) (UniProt P08659). The assay can be described thus: qHTS assay to identify small molecule inhibitors of firefly luciferase (AID 1224835). For activity change, negative = inhibition: series mostly up to about 120 µM. Note: nearly all actives have a fitted effect of over 25% in size. Note: potency is the fitted concentration of half-maximal effect. An outline of the steps: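 Inhibition of purified Photinus luciferase is measured by luminescence. Substrate levels (D-luciferin, ATP) sit at their KM values. Each compound is tested in a concentration series.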

A short description of assay [5]: qHTS assay to identify small molecule agonists of the constitutive androstane receptor (CAR) signaling pathway - cell viability counter screen (AID 1224836). Note: series mostly up to about 92 µM; nearly all actives have a fitted effect of over 45% in size. An outline of the steps:
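Double-stable HepG2 hepatoma cells (hCAR plus CYP2B6-2.2kb) are treated for 23 h at 37 C with test compounds in 15-point concentration series. PK11195 at 0.75 uM final is co-added. Cell viability is quantified by CellTiter-Fluor.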

Assay [6] can be described thus: qHTS assay to identify small molecule antagonists of the constitutive androstane receptor (CAR) signaling pathway - cell viability counter screen (AID 1224837). Note: series mostly up to about 92 µM; nearly all actives have a fitted effect of over 45% in size. An outline of the steps: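 Using CellTiter-Fluor, viability is scored in HepG2 cells stably carrying hCAR and a 2.2kb CYP2B6 reporter after 23 hr compound exposure across 15 concentrations, with CITCO present at 50 nM.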

Assay [7] addresses Nuclear receptor subfamily 1 group I member 3 (Homo sapiens) (UniProt Q14994). The assay can be described thus: qHTS assay to identify small molecule antagonists of the constitutive androstane receptor (CAR) signaling pathway (AID 1224838).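 Note: HepG2 cells stably expressing hCAR with CYP2B6 luciferase reporter stimulated by CITCO; nearly all actives have a fitted effect of over 40% in size.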 Note: potency is the fitted concentration of half-maximal effect. An outline of the steps:
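Reporter luminescence was quantified after 24 h exposure of hCAR/CYP2B6-2.2kb double-stable HepG2 cells to compounds at 15 concentrations in the presence of 50 nM CITCO final.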

The target is the same in assay [8]. The assay can be described thus: qHTS assay to identify small molecule agonists of the constitutive androstane receptor (CAR) signaling pathway (AID 1224839). Note: nearly all actives have a fitted effect of over 15% in size. Note: potency is the fitted concentration of half-maximal effect. An outline of the steps: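 Readout: firefly luciferase luminescence via ONE-Glo. System: HepG2 double-stable for hCAR and CYP2B6-2.2kb. Conditions: 15-point compound titration, PK11195 at 0.75 uM final, 24 h incubation.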

Assay [9] can be described thus: qHTS assay to identify small molecule antagonists of the estrogen related receptor signaling pathway with the pleiotropic PPARgamma coactivator (PGC) from Tox21 10K library - cell viability counter screen (AID 1224840; active = well fitted cell-killing curve with a large enough effect in the repeat runs, not every such curve was filed as active; note: nearly all actives have a fitted effect of over 40% in size). An outline of the steps:
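Here the PGC/ERR cells serve as a cytotoxicity control: they are exposed to compounds for 17.5 hours at 37 C, and live-cell signal is quantified using CellTiter-Fluor fluorescence.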

Assay [10] in a line: qHTS assay to identify small molecule antagonists of the estrogen related receptor signaling pathway with the pleiotropic PPARgamma coactivator (PGC) from Tox21 10K library (AID 1224841; call rule not given here; note: series mostly up to about 92 µM; actives are mostly falling curves and most rising ones were filed inactive; nearly all actives have a fitted effect of over 50% in size). An outline of the steps: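 Each well held 2,000 PGC/ERR cells, pre-incubated six hours (37 C, 5% CO2). Test substances in DMSO were added by pin tool and left for 18 h at 37 C before luciferase detection by One-Glo.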

Assay [11] can be described thus: qHTS assay to identify small molecule agonists of the estrogen related receptor signaling pathway with the pleiotropic PPARgamma coactivator (PGC) from Tox21 10K library (AID 1224842). Note: nearly all actives have a fitted effect of over 15% in size. An outline of the steps:
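Luminescence from One-Glo (30 min, room temperature) measured after PGC/ERR cells had 18 h at 37 C with pinned compound (23 nL in DMSO). Cells had been seeded at 2,000 per well and pre-incubated 6 h.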

Assay [12] has as its target Thyrotropin receptor (Homo sapiens) (UniProt P16473). Put plainly: qHTS assay to identify small molecule agonists of the thyroid stimulating hormone receptor (TSHR) signaling pathway (AID 1224843; calls by dose curve; note: nearly all actives have a fitted effect of over 45% in size). An outline of the steps: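 HEK293 cells stably bearing the thyrotropin receptor were plated at 800 cells/well and challenged with compound (30 min, RT). Accumulated cAMP was quantified via cAMP-d2 competing for cryptate-tagged antibody.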

Assay [13] can be described thus: qHTS assay to identify small molecule agonists of the retinoic acid receptor (RAR) signaling pathway (AID 1159553). An outline of the steps:
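Activation of retinol signaling was monitored via a RARE luciferase reporter in C3RL4 cells. After 6 hr compound treatment at 37 C, detection reagent was added for 30 min at room temperature before luminescence reading.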

The nature of assay [14]: qHTS assay to identify small molecule antagonists of the retinoic acid receptor (RAR) signaling pathway (AID 1159552; note: nearly all actives have a fitted effect of over 50% in size). An outline of the steps: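 Antagonism of retinol-induced RARE reporter activity was measured in C3RL4 cells. Exposure to compounds and 1 uM final retinol lasted 6 hr at 37 C, with luminescence as endpoint.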
% is set by controls: 0 for no effect and ±100 for the full control effect.

Luciferin 4-monooxygenase (Photinus pyralis), sequence (P08659 whole entry, looked up): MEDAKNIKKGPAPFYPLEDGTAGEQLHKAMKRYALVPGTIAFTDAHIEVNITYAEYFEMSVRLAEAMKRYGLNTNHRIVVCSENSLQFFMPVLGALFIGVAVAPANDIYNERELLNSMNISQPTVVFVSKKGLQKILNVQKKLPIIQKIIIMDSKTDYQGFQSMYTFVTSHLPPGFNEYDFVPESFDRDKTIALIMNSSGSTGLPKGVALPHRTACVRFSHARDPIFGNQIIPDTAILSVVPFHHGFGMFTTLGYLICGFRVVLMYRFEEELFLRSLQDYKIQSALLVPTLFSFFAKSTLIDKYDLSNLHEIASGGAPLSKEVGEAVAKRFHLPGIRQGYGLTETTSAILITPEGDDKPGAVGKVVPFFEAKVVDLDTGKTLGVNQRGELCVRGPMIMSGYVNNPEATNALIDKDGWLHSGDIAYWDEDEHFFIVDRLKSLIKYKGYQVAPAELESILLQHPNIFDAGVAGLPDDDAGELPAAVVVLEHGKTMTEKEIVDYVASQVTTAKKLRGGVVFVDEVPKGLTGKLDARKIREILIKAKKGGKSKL
Nuclear receptor subfamily 1 group I member 3 (Homo sapiens), sequence (Q14994 whole entry, looked up): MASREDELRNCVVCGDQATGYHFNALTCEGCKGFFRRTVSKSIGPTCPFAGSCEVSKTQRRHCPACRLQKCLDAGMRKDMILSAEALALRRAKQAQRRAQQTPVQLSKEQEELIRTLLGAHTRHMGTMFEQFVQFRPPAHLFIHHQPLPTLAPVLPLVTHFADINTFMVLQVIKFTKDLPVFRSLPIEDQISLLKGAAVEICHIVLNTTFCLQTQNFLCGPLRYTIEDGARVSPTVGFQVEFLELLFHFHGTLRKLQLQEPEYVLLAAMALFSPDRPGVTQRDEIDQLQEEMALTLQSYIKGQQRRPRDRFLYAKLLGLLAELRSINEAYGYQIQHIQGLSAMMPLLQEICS
Thyrotropin receptor (Homo sapiens), sequence (P16473 whole entry, looked up): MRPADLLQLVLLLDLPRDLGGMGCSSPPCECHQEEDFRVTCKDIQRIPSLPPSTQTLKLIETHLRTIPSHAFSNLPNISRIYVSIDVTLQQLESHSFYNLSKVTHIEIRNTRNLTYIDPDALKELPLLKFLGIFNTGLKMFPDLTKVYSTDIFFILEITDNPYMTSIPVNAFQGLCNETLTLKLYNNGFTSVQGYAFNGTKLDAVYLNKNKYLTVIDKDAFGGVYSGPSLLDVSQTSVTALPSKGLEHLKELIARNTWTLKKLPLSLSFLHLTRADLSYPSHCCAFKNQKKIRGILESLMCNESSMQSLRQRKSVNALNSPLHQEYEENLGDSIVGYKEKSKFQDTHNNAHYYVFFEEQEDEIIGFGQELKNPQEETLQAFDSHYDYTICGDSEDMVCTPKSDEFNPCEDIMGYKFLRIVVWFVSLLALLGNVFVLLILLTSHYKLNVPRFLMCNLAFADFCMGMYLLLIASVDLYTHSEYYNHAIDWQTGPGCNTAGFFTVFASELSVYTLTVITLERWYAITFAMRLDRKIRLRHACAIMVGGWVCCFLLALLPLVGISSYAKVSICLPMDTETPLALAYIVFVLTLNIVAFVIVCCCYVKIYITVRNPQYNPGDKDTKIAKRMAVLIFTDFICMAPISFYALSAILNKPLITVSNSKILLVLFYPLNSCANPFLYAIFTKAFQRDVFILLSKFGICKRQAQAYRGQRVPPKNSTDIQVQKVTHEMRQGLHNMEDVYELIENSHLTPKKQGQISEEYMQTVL

With `Cc1cc(NC(=O)C(=O)O)cc(C)c1Oc1ccc(O)c2c1CCC2`, the Potency entry in assay [1], in assay [2], in [3], in assay [5], in assay [6] and in assay [7] was “inactive” in each case. In addition, the Potency result in [8], in assay [9], in assay [10] and in assay [11] was “inactive” each time. The Potency in assay [4] is 35.6 µM (active).

As to `CCCCCCCCCC=O`, the Potency result in assay [1], in assay [2], in assay [3], in assay [6] and in assay [9] was “inactive” each time.

Regarding `Cn1sccc1=O`, the Potency entry in assay [1], in assay [2], in assay [3], in assay [5], in assay [8] and in [9] was “inactive” in each case. Also, the Potency entry in assay [10] and in [12] was “inactive” each time. Further, in assay [7], the Potency is 24.3 µM (active).

Turning to `CCCCOCCOCCOCCOCCO`, the Potency result in assay [1], in assay [2], in assay [3], in assay [4], in assay [5] and in assay [6] was “inactive” throughout. The Potency entry in [9] and in assay [12] was “inactive” throughout.

For the compound `CC(C)=CCCC(C)CC=O` (centres undefined), the Potency result in assay [1], in [2], in assay [3], in [5], in assay [6] and in [9] was “inactive” in each case. In [12], the Potency entry is “inactive”.

As to `O=C(O)C1CCC(C(=O)O)CC1` (centres undefined), the Potency entry in assay [1], in [2], in [13], in [3], in assay [4] and in [5] was “inactive” in each case. The Potency entry in [6], in [8], in assay [9], in [10], in assay [11] and in assay [12] was “inactive” each time.

`c1ccc(-c2nc[nH]c2-c2ccccc2)cc1`: the Potency entry in [1], in assay [2], in assay [3], in assay [4], in assay [5] and in assay [6] was “inactive” in each case. The Potency result in [7], in [8], in assay [9] and in assay [12] was “inactive” throughout.

With `CCCCCCCCCCCCCCCCCBr`, the figures for the activity change, negative = cytotoxicity in [1], in assay [2] and in assay [6] were -2.08% [at 15.8 µM], 0.698% [at 19 µM] and 0.897% [at 19 µM], respectively. The viability change, negative = cytotoxic in [3] is -2.8% [at 19 µM]; in assay [5], -1.41% [at 19 µM]; in assay [9] it was 2.64% [at 19 µM]. For the same compound, in assay [4], the activity change, negative = inhibition is 3.44% [at 23.6 µM].

For the compound `Cc1c(Cn2ccnc2)c2ccccc2n1CCC(=O)O`, the Potency result in assay [1], in [2], in [3], in assay [4], in assay [6] and in [9] was “inactive” throughout.

With `N#CCCNCCC#N`, the Potency entry in [1], in [2], in assay [3], in [4], in [5] and in [7] was “inactive” in each case. In addition, the Potency entry in assay [8], in assay [9] and in assay [12] was “inactive” each time.

Take `CCC(=O)OC(C)(C)C1CC=C(C)CC1` (centres undefined): the Potency result in assay [2], in assay [14], in [13], in assay [3], in assay [4] and in [5] was “inactive” throughout. The Potency entry in [6], in assay [7], in assay [8], in assay [9], in assay [10] and in [11] was “inactive” throughout. Also, in [12], the Potency result is “inactive”.

Regarding `COc1ccc2[nH]c(S(=O)Cc3ncc(C)c(OC)c3C)nc2n1` (centres undefined), the Potency result in assay [1], in assay [2], in assay [4], in assay [5], in assay [6] and in [9] was “inactive” in each case. Further, the Potency result in [11] was “inactive”. Also, the Potency in [8] is 26.6 µM (active).

For the compound `CN1CCC(OC(c2ccccc2)c2ccccc2)CC1`, the Potency result in assay [2], in assay [14], in assay [13], in assay [3], in assay [4] and in assay [6] was “inactive” throughout. The Potency entry in assay [7], in [9] and in assay [12] was “inactive” each time.
